The subject of one test is DIO2 (gene 1734). The test is described as follows: CCTE_GLTED_hDIO2: CCTE's human Deiodinase 2 (DIO2) Inhibition Assay, Great Lakes Toxicology and Ecology Division (GLTED) Lab (AID 2284050; active means hit-call score of the fitted dose curve at least 0.9, where 1 is the maximum). A digest of the protocol:
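hDIO2 enzyme + test chem, 3 h → free iodide from substrate; step 2: Sandell-Kolthoff (Ce IV reduction by As, iodide-catalysed), spectrophotometric read. Triplicate plates; DMSO = baseline.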

The test system of a further test is DIO3 (gene 1735). The test is described as follows: CCTE_GLTED_hDIO3: CCTE's human Deiodinase 3 (DIO3) Inhibition Assay, Great Lakes Toxicology and Ecology Division (GLTED) Lab (AID 2284055; active means hit-call score of the fitted dose curve at least 0.9, where 1 is the maximum;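 further: potency is for inhibition seen as loss of released iodide signal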). A digest of the protocol: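 Absorbance from the Sandell-Kolthoff reaction reports iodide released by human DIO3 during a 3-hour incubation with chemical. Inhibition scored as signal loss against DMSO controls.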

Test [1] can be described thus: CCTE_Shafer_MEA_dev_spike_duration_mean: CCTE's Neural Network Formation Assay for Mean Spike Duration, Shafer Lab (AID 2284051).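 Further: mean network spike duration pooled as area under curve over DIV 5 to 12 recordings.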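 On AC50: potency for a decrease in mean network spike duration versus DMSO.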 The essentials:
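Spontaneous activity was recorded on days 5, 7, 9 and 12 from rat cortical cultures grown on microelectrode arrays and dosed continuously from day 0, with media and compound renewed after the DIV 5 and 9 recordings. Network-spike duration was collapsed by area under the curve.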

The nature of test [2]: CCTE_Shafer_MEA_dev_network_spike_duration_std: CCTE's Neural Network Formation Assay for Standard Deviation of Network Spike Duration, Shafer Lab (AID 2284052).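 Further: hits are decreases in network spike duration SD versus DMSO vehicle.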 The essentials:
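Network spike duration variability was collapsed across recordings on days 5, 7, 9 and 12 by trapezoidal area-under-curve and fitted downward against DMSO. Cultures were rat cortical neurons on PEI-coated MEA plates, dosed continuously from plating, refed with compound DIV 5/9.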

The nature of test [3]: CCTE_Shafer_MEA_dev_per_network_spike_spike_number_mean: CCTE's Neural Network Formation Assay for Mean Number of Spikes in a Network Spike, Shafer Lab (AID 2284053).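 On AC50: fitted as decrease in spikes per network spike relative to DMSO.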 The essentials: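 Mean spike count within each network spike, taken in a 0.05 s window at its peak, was recorded on days 5, 7, 9 and 12 and integrated as trapezoidal area under the curve. Rat cortical cultures on MEA plates received continuous compound from day 0, refreshed at medium changes on DIV 5 and 9.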

Test [4] is described as follows: CCTE_Shafer_MEA_dev_per_network_spike_spike_percent: CCTE's Neural Network Formation Assay for Percent of Spikes in a Network Spike, Shafer Lab (AID 2284054). The essentials:
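Primary rat cortical neurons on 16-electrode MEA wells (PEI-coated, laminin at plating), exposed from day 0 with renewal at DIV 5 and 9; spikes within 0.05 s of network-spike peaks over total spikes, AUC across days 5, 7, 9, 12.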

The nature of test [5]: CCTE_Shafer_MEA_dev_AB: CCTE's Alamar Blue Assay for Cytotoxicity in the Neural Network Formation Assay, Shafer Lab (AID 2284083; active means hit-call score of the fitted dose curve at least 0.9, where 1 is the maximum;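 further: resazurin reduction fluorescence as viability of cultured neurons; twelve days of exposure from plating with re-dosing on DIV 5 and 9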). The essentials:
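Resazurin fluorescence, relative to DMSO, gauges viability after twelve days of exposure that began at plating of rat cortical neurons (1.5 x 10^5 cells/well, 48-well MEA); treatment renewed with full medium exchange on DIV 5 and 9.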
A general note: Resazurin is reduced to fluorescent resorufin, in cell work by metabolically active cells.

A short description of test [6]: CCTE_Shafer_MEA_dev_LDH: CCTE's Lactate Dehydrogenase Assay for Cytotoxicity in the Neural Network Formation Assay, Shafer Lab (AID 2284068; active means hit-call score of the fitted dose curve at least 0.9, where 1 is the maximum;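 further: exposure for twelve days from plating with re-dosing on DIV 5 and 9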). The essentials: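 Primary rat cortical neurons were cultured on PEI-coated MEA plates and exposed from plating through day 12, with compound renewed at medium changes on DIV 5 and 9. LDH activity was read spectrophotometrically; loss of signal versus DMSO indicates reduced viability.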

Test [7] can be described thus: UKN5_HCS_SBAD2_cell_viability: Viability Assessment in the University of Konstanz (UKN) Leist Lab Neurite Outgrowth Assay in human iPSC-derived immature Dorsal Root Ganglia Neurons (UKN5) (AID 2284056). The essentials:
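iPSC-derived immature peripheral neurons (SBAD2) seeded on Matrigel with CHIR99021, SU5402 and DAPT, dosed 1 h later for 24 h. Viability from Hoechst H-33342 and calcein-AM live staining, high-content imaging; bidirectional fit versus DMSO.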

Test [8] can be described thus: UKN5_HCS_SBAD2_neurite_outgrowth: University of Konstanz (UKN) Leist Lab Neurite Outgrowth Assay in human iPSC-derived immature Dorsal Root Ganglia Neurons (UKN5) (AID 2284070). To be noted: actives raise or lower the signal. A digest of the protocol:
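Read-out: calcein-AM-stained neurite area by high-content imaging, Hoechst H-33342 for viability, after 24 h exposure of iPSC-derived immature dorsal root ganglia neurons. Activity fitted in both directions relative to DMSO baseline.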

Results filed as inconclusive are left out. A structure can be active in one record and inactive in another. The source made the active and inactive calls. How the source made its calls, unless noted: active means hit-call score of the fitted dose curve at least 0.9, where 1 is the maximum; inactive means score below 0.9.

Consider `CN[C@H]1CC[C@@H](c2ccc(Cl)c(Cl)c2)c2ccc(S(N)(=O)=O)cc21`, for which the AC50 with DIO2 (gene 1734) was 49.3 µM (active); in the test with DIO3 (gene 1735) it was 45.9 µM (active).

For `FC(F)(F)C(F)(F)C(F)(F)C(F)(F)C(F)(F)C(F)(F)CCI`, the result in [1], in [2], in test [3], in test [4] and in test [5] was inactive.

As for `C=CCc1ccc(O)c(OC)c1`, the compound was classed as inactive in test [1], in test [2], in test [3], in test [4], in test [6] and in test [5].

As to `O=c1[nH]cc(F)c(=O)[nH]1`, the half-maximal activity concentration (AC50) in test [1] is 1.52 µM (active); in [2], 2.01 µM (active); in [3], 0.913 µM (active); in test [4] it was 0.607 µM (active); in [6], 2.48 µM (active); in [5], 3.24 µM (active).

For the compound `CC1=C(/C=C/C(C)=C/C=C/C(C)=C/CO)C(C)(C)CCC1`, the values for the AC50 in the test with DIO2 (gene 1734) and in the test with DIO3 (gene 1735) were 47 µM (active) and 28.3 µM (active), respectively.

For `C[Si]1(C)O[Si](C)(C)O[Si](C)(C)O[Si](C)(C)O1`, the call in [1], in [2], in test [3] and in test [4] was inactive.

Consider `CCCc1cc(=O)[nH]c(=S)[nH]1`, for which the AC50 was 20.7 µM (active) in test [1]; 25 µM (active) in test [3]; 24.9 µM (active) in test [4]; 23.8 µM (active) in [6]; 24.6 µM (active) in test [5]. Also, the compound was called inactive in [1], in [2], in [3], in test [4], in test [6] and in test [5].

Turning to `Cc1cc(=O)[nH]c(=S)[nH]1`, the result in test [1], in test [2], in [3], in test [4] and in [5] was inactive.

Consider `COc1cc(-c2nc(NC(=O)c3cc4cc(C)cc(C)c4n3CC(=O)O)sc2CCC2CCCCC2)c(OC)cc1Cl`, for which the outcome in the test on DIO2 (gene 1734) was inactive. Also, the concentration at half-maximal activity (AC50) in the test on DIO3 (gene 1735) was 8.64 µM (active).

Turning to `CC(C)c1ccc(C(=O)N=C(N)N)cc1S(C)(=O)=O`, the call in test [1], in [2], in test [3], in test [4], in test [6] and in [5] was inactive.

In the case of `CC(=O)Oc1ccccc1C(=O)O`, the compound was called inactive in test [1], in test [2], in [3], in test [4], in [7] and in [6]. Besides, the compound was called inactive in test [8] and in test [5]. In addition, the AC50 in test [2] is 0.0101 µM (active).

With `OC[C@@H](O)[C@@H](O)[C@H](O)[C@H](O)CO`, the outcome in [1], in test [2], in test [3] and in test [4] was inactive. The AC50 in [5] is 0.437 µM (active).

Take `CCCCC(CC)COC(=O)CC(C(=O)OCC(CC)CCCC)S(=O)(=O)O` (centres undefined): the AC50 in the test with DIO2 (gene 1734) is 85.1 µM (active); in the test with DIO3 (gene 1735) it was 92.2 µM (active).

Consider `CCCCCCCCCCCCCO`, for which, in the test on DIO2 (gene 1734), the compound was classed as inactive. For the same compound, the AC50 in the test with DIO3 (gene 1735) was 51.8 µM (active).

As for `CC=Cc1ccc(O)c(OC)c1`, the figures for the AC50 in the test with DIO2 (gene 1734) and with DIO3 (gene 1735) were 68 µM (active) and 14.9 µM (active), respectively.

Broadly, the AC50 is the concentration at which the activity in the assay is half-maximal.

The values above are taken from PubChem BioAssay (EPA / NIEHS).
